According to PubChem BioAssay (NCI):
About 79,000 compounds went through this panel and 15% of them were active in at least one assay; those are over-represented in the sample as a whole. Active and inactive are the calls of the source. Rule as the data show it: active = growth inhibition above about 70%; inactive = the rest.

What was measured:
[1] = NCI Yeast Anticancer Drug Screen. Data for the wt1 strain (AID 149);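 also: 0% = growth of vehicle-treated wt1 cultures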; conditions: S. cerevisiae wt1 strain (SPY 50644) growth inhibition, stronger effect = higher value
Summary of the method: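 Growth inhibition read against vehicle controls after compound exposure of the wt1 yeast strain.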

[2] = NCI Yeast Anticancer Drug Screen. Data for the rad50EPP+ strain (AID 151);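 also: 0% = growth of vehicle-treated control cultures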; conditions: S. cerevisiae rad50 mutant strain, stronger effect = higher value
Summary of the method: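 Measured: growth inhibition of rad50EPP+ yeast. Reference: vehicle-treated controls. Screen uses strains with defined genetic alterations in DNA damage repair or cell cycle control.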

[3] = NCI Yeast Anticancer Drug Screen. Data for the mgt1 strain (AID 153); conditions: S. cerevisiae mgt1 mutant growth inhibition, stronger effect = higher value
Summary of the method: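 Compounds were applied to mgt1 mutant yeast, and growth was then compared against vehicle-treated control cultures to give percent inhibition.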

[4] = NCI Yeast Anticancer Drug Screen. Data for the rad50 strain (AID 155);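 also: 0% = growth of vehicle-only cultures of the same strain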; conditions: S. cerevisiae rad50 strain growth inhibition, stronger effect = higher value
Summary of the method: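 Readout: growth inhibition relative to vehicle-treated cultures. Compound exposure was carried out in a genetically defined yeast strain deficient in DNA damage repair.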

[5] = NCI Yeast Anticancer Drug Screen. Data for the mec2-1 strain (AID 157); conditions: S. cerevisiae mec2-1 strain, stronger effect = higher value
Summary of the method: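 Compounds were applied to mec2-1 yeast cells. Their growth was then compared with that of vehicle-treated cultures to give growth inhibition.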

[6] = NCI Yeast Anticancer Drug Screen. Data for the rad14 strain (AID 159);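 also: 0% = growth of vehicle-treated control cultures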; conditions: S. cerevisiae rad14 strain growth inhibition, stronger effect = higher value
Summary of the method: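 Growth inhibition vs vehicle controls; genetically altered yeast strain (DNA damage repair defect) treated with test compounds.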

[7] = NCI Yeast Anticancer Drug Screen. Data for the sgs1 mgt1 strain (AID 161);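 also: 0% = growth of cultures given vehicle only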; conditions: S. cerevisiae sgs1 mgt1 strain, stronger effect = higher value
Summary of the method: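 Growth of a repair-deficient yeast mutant was monitored after compound treatment and expressed as inhibition relative to vehicle-treated cultures.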

[8] = NCI Yeast Anticancer Drug Screen. Data for the CLN2oe strain (AID 163);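 also: 0% = growth of vehicle-only control cultures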; conditions: S. cerevisiae CLN2oe strain, stronger effect = higher value
Summary of the method: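 Cells of an engineered yeast line with disturbed cell-cycle regulation are treated with compound. Inhibition of growth is then calculated relative to the vehicle-treated reference.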

[9] = NCI Yeast Anticancer Drug Screen. Data for the cln2 rad14 strain (AID 165);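 also: 0% = growth equal to vehicle treated cultures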; conditions: S. cerevisiae cln2 rad14 strain, stronger effect = higher value
Summary of the method: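 Strain: cln2 rad14 yeast, altered in cell cycle control and DNA damage repair. Read-out: growth inhibition vs vehicle.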

[10] = NCI Yeast Anticancer Drug Screen. Data for the bub3 strain (AID 167); conditions: S. cerevisiae bub3 mutant strain, stronger effect = higher value
Summary of the method: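 Readout: yeast growth inhibition, expressed relative to vehicle-only wells. The test organism is a mutant strain from a panel with lesions in DNA repair or checkpoint genes.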

[11] = NCI Yeast Anticancer Drug Screen. Data for the wt2 strain (AID 169);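 also: 0% = growth of vehicle-treated yeast cultures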; conditions: S. cerevisiae wt2 strain growth inhibition, stronger effect = higher value
Summary of the method: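 Growth of compound-treated yeast is measured and expressed as inhibition relative to vehicle-only controls.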

[12] = NCI Yeast Anticancer Drug Screen. Data for the mlh1 strain (AID 171);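 also: 0% = growth of vehicle-treated control cultures of the same strain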; conditions: S. cerevisiae mlh1 strain growth inhibition, stronger effect = higher value
Summary of the method: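 Test agents were incubated with yeast bearing a defined DNA damage repair or cell cycle control alteration; values are growth inhibition normalised to vehicle-treated cultures.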

[13] = NCI Yeast Anticancer Drug Screen. Data for the sgs1 strain (AID 173);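 also: 0% = growth of vehicle-only control cultures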; conditions: S. cerevisiae sgs1 mutant, stronger effect = higher value
Summary of the method: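 Strain with an altered DNA repair or cell cycle pathway exposed to compound. Growth then measured. Value = inhibition versus vehicle control.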

[14] = NCI Yeast Anticancer Drug Screen. Data for the mlh1 rad18 strain (AID 175); conditions: S. cerevisiae mlh1 rad18 strain growth inhibition, stronger effect = higher value
Summary of the method: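 A repair-deficient yeast strain is exposed to test compound, and growth is scored relative to vehicle-treated controls.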

[15] = NCI Yeast Anticancer Drug Screen. Data for the rad18 strain (AID 177); conditions: S. cerevisiae rad18 mutant growth inhibition, stronger effect = higher value
Summary of the method: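 DNA-repair-defective yeast; compound treatment; growth inhibition scored against vehicle.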

[16] = at 5.0 µM (retest, dose inferred, filed as 0.5)
[17] = at 50.0 µM (retest, dose inferred, filed as 5.0)

Measured: growth inhibition

O=C(NC(Nc1ccc(F)c(Cl)c1)(C(F)(F)F)C(F)(F)F)C(C(F)(F)F)C(F)(F)F
active: [1]; at 33.0 µM 96% | [1]; at 100.0 µM 98% | [3]; at 33.0 µM 94% | [3]; at 100.0 µM 98% | [4]; at 33.0 µM 91% | [4]; [17] 96% | [4]; at 100.0 µM 96% | [5]; at 11.0 µM 74% | [5]; at 33.0 µM 97% | [5]; [17] 92% | [5]; at 100.0 µM 98% | [6]; at 33.0 µM 85% | [6]; at 100.0 µM 94% | [7]; [17] 72% | [8]; at 11.0 µM 92% | [8]; at 33.0 µM 97% | [8]; at 100.0 µM 97% | [9]; [17] 98% | [9]; at 50.0 µM 88% | [10]; at 11.0 µM 80% | [10]; at 33.0 µM 95% | [10]; [17] 95% | [10]; at 50.0 µM 75% | [10]; at 100.0 µM 97% | [11]; at 11.0 µM 86% | [11]; at 33.0 µM 99% | [11]; at 100.0 µM 99% | [12]; at 33.0 µM 94% | [12]; at 100.0 µM 98% | [13]; at 33.0 µM 93% | [13]; at 100.0 µM 96% | [14]; [17] 90% | [14]; at 50.0 µM 93.4% | [15]; at 33.0 µM 83% | [15]; at 100.0 µM 92%
inactive: [1]; at 1.2 µM 8% | [1]; at 3.7 µM 7% | [1]; at 11.0 µM 48% | [2]; at 1.2 µM -7% | [2]; at 3.7 µM -13% | [2]; at 11.0 µM -25% | [2]; at 33.0 µM -16% | [2]; at 100.0 µM 2% | [3]; at 1.2 µM 26% | [3]; at 3.7 µM 25% | [3]; at 11.0 µM 54% | [4]; at 1.2 µM 8% | [4]; at 3.7 µM 17% | [4]; [16] 28% | [4]; at 11.0 µM 44% | [4]; at 50.0 µM 24.6% | [5]; at 1.2 µM 8% | [5]; at 3.7 µM 23% | [5]; [16] 3% | [5]; at 50.0 µM 27.6% | [6]; at 1.2 µM 9% | [6]; at 3.7 µM 19% | [6]; at 11.0 µM 26% | [7]; [16] 17% | [7]; at 50.0 µM 36% | [8]; at 1.2 µM 9% | [8]; at 3.7 µM 32% | [9]; [16] 43% | [10]; at 1.2 µM 5% | [10]; at 3.7 µM 15% | [10]; [16] 20% | [11]; at 1.2 µM 1% | [11]; at 3.7 µM 34% | [12]; at 1.2 µM 26% | [12]; at 3.7 µM 25% | [12]; at 11.0 µM 54% | [13]; at 1.2 µM 8% | [13]; at 3.7 µM 14% | [13]; at 11.0 µM 42% | [14]; [16] 21% | [15]; at 1.2 µM 22% | [15]; at 3.7 µM 14% | [15]; at 11.0 µM 40%

Cn1c(N)nc(-c2ccc(Cl)cc2)c1SSc1c(-c2ccc(Cl)cc2)nc(N)n1C
active: [2]; at 33.0 µM 84% | [2]; at 100.0 µM 97% | [3]; at 33.0 µM 71% | [3]; at 100.0 µM 98% | [4]; at 33.0 µM 73% | [4]; at 50.0 µM 95.5% | [4]; at 100.0 µM 97% | [5]; at 33.0 µM 75% | [5]; at 50.0 µM 93.1% | [5]; at 100.0 µM 97% | [6]; at 100.0 µM 97% | [7]; at 50.0 µM 94.8% | [8]; at 100.0 µM 97% | [9]; at 50.0 µM 92% | [10]; at 33.0 µM 82% | [10]; [17] 93% | [10]; at 50.0 µM 94.9% | [10]; at 100.0 µM 97% | [12]; at 33.0 µM 82% | [12]; at 100.0 µM 98% | [13]; at 33.0 µM 85% | [13]; at 100.0 µM 98% | [14]; at 50.0 µM 97.8% | [15]; at 33.0 µM 88% | [15]; at 100.0 µM 94%
inactive: [2]; at 1.2 µM -6% | [2]; at 3.7 µM 9% | [2]; at 11.0 µM 53% | [3]; at 1.2 µM -2% | [3]; at 3.7 µM 0% | [3]; at 11.0 µM 13% | [4]; at 1.2 µM -9% | [4]; at 3.7 µM -17% | [4]; [16] -13% | [4]; at 11.0 µM 6% | [4]; [17] 15% | [5]; at 1.2 µM -1% | [5]; at 3.7 µM 3% | [5]; [16] -15% | [5]; at 11.0 µM 30% | [5]; [17] 13% | [6]; at 1.2 µM -1% | [6]; at 3.7 µM -1% | [6]; at 11.0 µM 10% | [6]; at 33.0 µM 53% | [7]; [16] -12% | [7]; [17] 6% | [8]; at 1.2 µM -8% | [8]; at 3.7 µM -2% | [8]; at 11.0 µM 5% | [8]; at 33.0 µM 63% | [9]; [16] 37% | [9]; [17] -3% | [10]; at 1.2 µM -4% | [10]; at 3.7 µM -2% | [10]; [16] -4% | [10]; at 11.0 µM 21% | [12]; at 1.2 µM 0% | [12]; at 3.7 µM 3% | [12]; at 11.0 µM 23% | [13]; at 1.2 µM 0% | [13]; at 3.7 µM 6% | [13]; at 11.0 µM 28% | [14]; [16] -5% | [14]; [17] 24% | [15]; at 1.2 µM -3% | [15]; at 3.7 µM -1% | [15]; at 11.0 µM 34%
